The record followed here is PubChem BioAssay (NCATS).

Each structure is given as a SMILES string. Several values for one entry are separate records, joined by “and”; a condition that tells them apart may be missing. Equal values may be shown once. Records with an inconclusive call do not appear.

The assay can be described thus: qHTS Assay for Lipid Storage Modulators (AID 1519). The following applies: Drosophila S3 cells, BODIPY lipid droplet/cell ratio, laser cytometry; measured here: lipid channel max response; cells loaded with oleic acid. Summed up: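 Cells seeded at 5,000 per well were treated with compounds over a concentration series and loaded with oleic acid (400 uM, as added). Lipid droplet fluorescence (488 nm excitation, 500-530 nm channel) was read by laser-scanning cytometry and normalized to 20 uM Triacsin C.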
With `CN1CCC[C@H]1c1cccnc1`, the max response is 10.7% and -7.32%.

Turning to `Ic1ccc(N2CCN(Cc3c[nH]c4ncccc34)CC2)cc1`, the max response is -22.2%.

As to `CC1(C)CCC=[N+]1[O-]`, the max response was -25.6%.

Regarding `COc1cccc(C(=O)NCCN2CCN(c3ccc(Cl)cc3)CC2)c1`, the max response is -18.1%.

As for `NCCCCC(=O)O`, the max response was 11.7% and -48.3%.

With `N.N.O=C(O)C1(C(=O)O)CCC1.[Pt]`, the max response was 23.7% and -31.2%.

Regarding `N=C(N)N`, the max response was 23.8%.

For the compound `O=C(/C=C/c1ccc(O)cc1)c1ccc(O)cc1O`, the max response is 5.97% and 48.5%.

As to `COc1cccc(OC)c1OCCNCC1COc2ccccc2O1` (stereo not given), the max response was 14.3% and -62.3%.

For the compound `Nc1ccc(C(=O)O)c(O)c1`, the max response was 14%.

Regarding `O=C(O)CNC(=O)C(CS)Cc1ccccc1` (stereo not given), the max response was -2.71%.

For `CN(C)CCC(c1ccc(Cl)cc1)c1ccccn1` (stereo not given), the max response amounted to 46%.

On to `CN1CCc2cc(O)c(O)cc2C(c2ccccc2)C1` (stereo not given), for which the max response worked out at 29.5%.

Consider `C=CC(N)CCC(=O)O` (stereo not given), for which the max response was 19.4%.

As to `Oc1ccc(C2CNCc3sccc32)cc1O` (stereo not given), the max response worked out at 25.8%.

Turning to `CCCCCCCCCCCCCCCCCC(=O)NCC(COP(=O)([O-])OCC[N+](C)(C)C)OCC` (stereo not given), the max response amounted to 12.1%.

Turning to `CN(C)c1nc(N)c(C(=O)N=C(N)N)nc1Cl`, the max response is -31.1%.

Take `OCC1O[C@H](O)C(Cl)C(O)C1O` (stereo not given in full): the max response was -14.7%.

For `CN1[C@@H](CC(=O)c2ccccc2)CCC[C@H]1C[C@H](O)c1ccccc1`, the max response worked out at 23.7%.

`Cc1ccc(C(=O)O[C@H](C(=O)O)[C@@H](OC(=O)c2ccc(C)cc2)C(=O)O)cc1` (tested in a mixture with another compound): the max response turned out to be 38.6%.
